# Laboratory results published in PubChem BioAssay.
# Tested on: Sonic hedgehog protein (Shh)
# Assay: Sonic hedgehog microarray binding compounds – biochemical, small-molecule microarray, 635/667 nm fluorescence, primary screen (AID 1151);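 note: Shh protein binding to compounds spotted on small-molecule microarray slides; score combines spot fluorescence intensity with signal-to-noise across triplicate slides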
# Conditions: 635 nm fluorescence, higher = more signal
row,Compound,composite z-score
1,COCC(=C=CC[C@@H](O)c1ccc(CO)o1)CCO,2.2
2,CC(C)N1C(=O)c2ccccc2[C@@H](C(=O)NCCCN(C)C)[C@@H]1c1ccc(CO)cc1,-0.589
3,C=C[C@@H](COC(C)=O)N(Cc1ccc([N+](=O)[O-])cc1)S(=O)(=O)c1ccc(Br)cc1,0.956
4,CC(C)C(=C=CC[C@@H](O)c1ccccc1OCCO)C[C@@H](O)c1ccccn1,1.14
5,C=CCNC(=O)[C@@H]1[C@H]2C(=O)O[C@H](c3ccccc3)[C@H](c3ccccc3)N2[C@H](c2ccc(O)cc2)[C@@]12C(=O)N(C(=O)OCCOC)c1ccccc12,0.951
6,CC(C)(C)OC(=O)CC[C@@]1(C(=O)NCCN2CCOCC2)N=C(c2ccc(OCCCO)cc2)O[C@@H]1c1ccccc1,0.306
7,N#Cc1ccc(NN2C(C(O)C3CCCCC3)C=CC3C(=O)N(c4ccccc4)C(=O)C32)cc1 (stereo not given),-0.81
8,C=CCN1C(=O)[C@]2(O[C@H](CCO)[C@@H]([Si](C)(C)c3ccc(OC)cc3)[C@@H]2C)c2cc(NC(=O)[C@H](C)O)ccc21,1.34
9,O=C1O[C@H](c2ccccc2)[C@H](c2ccccc2)N2[C@H]1[C@@H](C(=O)N1CCN(c3ncccn3)CC1)[C@]1(C(=O)Nc3ccccc31)[C@H]2c1ccc(OCCO)cc1,1.98
10,O=C1OCCC/C=C\[C@H]2OC34C=CCN(Cn5nnc6ccccc65)C(=O)[C@H]3N(CCCCCO)C(=O)[C@@H]4C12 (stereo not given in full),0.436
11,COc1cc2c(cc1OC)CN(C(=O)[C@@H]1[C@H]3C(=O)O[C@H](c4ccccc4)[C@H](c4ccccc4)N3[C@H](c3ccccc3OCCO)[C@@]13C(=O)Nc1ccc(C#CCNC(N)=O)cc13)CC2,1.38
12,COC(=O)[C@@]1(Cc2ccccc2)[C@H]2c3cc(C(=O)N4CCCC4)n(C)c3C[C@H]2CN1C(=O)c1ccccc1,-0.157
13,O=C1O[C@H](c2ccccc2)[C@H](c2ccccc2)N2[C@H]1[C@@H](C(=O)Nc1nc3ccccc3s1)[C@]1(C(=O)Nc3ccccc31)[C@H]2c1ccc(O)cc1,1.51
14,CCN(CC)c1ccc(N2CC=CC34O[C@@H]5C=CCCOC(=O)C5[C@H]3C(=O)N(CCCCCO)[C@@H]4C2=O)cc1 (stereo not given in full),0.16
15,COCCOC(=O)N1C(=O)[C@@]2(c3cc(C#CCC(C(=O)OC)C(=O)OC)ccc31)[C@H](c1ccc(O)cc1)N1[C@H](c3ccccc3)[C@H](c3ccccc3)OC(=O)[C@H]1[C@@H]2C(N)=O,0.922
16,NC(=O)NCC#Cc1ccc2c(c1)[C@]1(C(=O)N2)[C@H](C(=O)N2CCCCCCC2)[C@H]2C(=O)O[C@H](c3ccccc3)[C@H](c3ccccc3)N2[C@@H]1c1ccc(OCCO)cc1,0.679
17,CC(C)N1CC=CC23O[C@@H]4C=CCOC(=O)[C@@H]4[C@H]2C(=O)N(CCO)[C@@H]3C1=O (stereo not given in full),0.643
18,COc1ccc(CCNC(=O)[C@@]2(c3ccc([N+](=O)[O-])cc3)CC(=O)N(CC34CC5CC(CC(C5)C3)C4)[C@@H]2c2ccc(CO)cc2)cc1,0.948

row,Compound,composite z-score
1,COCCOC(=O)N1C(=O)[C@@]2(c3ccccc31)[C@H](C(=O)NC[C@H](O)c1ccccc1)[C@H]1C(=O)O[C@H](c3ccccc3)[C@H](c3ccccc3)N1[C@@H]2c1ccc(OCCO)cc1,2.29
2,COc1ccc(C(O)C2C=CC3C(=O)NC(=O)C3N2Nc2ccccn2)cc1OCc1ccccc1 (stereo not given),0.0157
3,COCCOC(=O)N1C(=O)[C@@]2(c3cc(C#CC4=CCCCC4)ccc31)[C@H](C(=O)NC[C@H](O)c1ccccc1)[C@H]1C(=O)O[C@H](c3ccccc3)[C@H](c3ccccc3)N1[C@@H]2c1ccc(O)cc1,1.34
4,COc1ccc([Si](C)(C)[C@@H]2[C@@H](CCn3cc([C@H](O)c4ccccc4)nn3)O[C@]3(C(=O)N(Cc4ccc(N5C(=O)c6cccc7cccc5c67)cc4)c4ccccc43)[C@H]2C)cc1,-0.0774
5,[N-]=[N+]=NCc1ccccc1C[C@]1(C(=O)O)N=C(c2ccc(OCCCO)cc2)O[C@H]1c1ccccc1CN=[N+]=[N-],-0.0214
6,CC(C)NC(=O)[C@@H]1c2ccccc2C(=O)N(Cc2ccccc2)[C@H]1c1ccc(CO)cc1,0.495
7,COCCOC(=O)N1C(=O)[C@@]2(c3cc(C#CCNC(N)=O)ccc31)[C@H](c1ccccc1OCCO)N1[C@H](c3ccccc3)[C@H](c3ccccc3)OC(=O)[C@H]1[C@@H]2C(N)=O,1.8
8,O=C1C2C=CC(C(O)c3ccc(B(O)O)cc3)N(Nc3ccccc3)C2C(=O)N1c1ccccc1 (stereo not given),-0.661
9,COC(=O)[C@@]1(Cc2ccc(F)cc2)[C@H]2c3cc(C(=O)N(C)C)n(CCc4ccccn4)c3C[C@H]2CN1C(=O)c1ccccc1,-0.154
10,Cc1ccc(S[C@]2(C(=O)NC3CC3)CC(=O)N(Cc3ccccc3)[C@@H]2c2ccc(CO)cc2)cc1,-0.863
11,O=C1C2C=CC(C(O)c3ccc(F)cc3)N(Nc3ccccc3)C2C(=O)N1c1ccccc1 (stereo not given),-0.61
12,Cc1cc(C)c(C(O)C2C=CC3C(=O)N(C)C(=O)C3N2Nc2ccccc2)c(C)c1 (stereo not given),-0.0207
13,[N-]=[N+]=NCc1ccccc1C[C@]1(C(=O)NCCN2CCOCC2)N=C(c2ccc(OCCCO)cc2)O[C@H]1c1ccccc1N=[N+]=[N-],-0.0478
14,O=C(OCCF)C1=CCC(c2cccc(Cl)c2)O1 (stereo not given),0.299
15,[N-]=[N+]=NCc1ccccc1C[C@]1(C(=O)NCC(O)CO)N=C(c2ccc(OCCCO)cc2)O[C@H]1c1ccccc1N=[N+]=[N-] (stereo not given in full),-1.48
16,COCC1=C2[C@@H](CCc3ccccc3)OB(O)C[C@@H]2[C@@H]2C(=O)N(Cc3ccccc3)C(=O)[C@@H]2C1,0.333
17,[N-]=[N+]=Nc1ccccc1[C@H]1OC(c2ccc(OCCCO)cc2)=N[C@@]1(CCS(=O)(=O)c1ccccc1)C(=O)O,-0.721
